# Assay outcomes from PubChem BioAssay.
# This is a sample that favours compounds with a hit; in the whole collection about 7.9% have one here.
# SW480 rerep = A quantitative high throughput screen for small molecules that induce DNA re-replication in SW480 colon adenocarcinoma cells; SW480 DNA re-replication, Hoechst DNA content imaging, 48 h; Potency, µM (series often up to 46.1 µM), without a hit: top-dose re-replication activation, usual class: activators; 340,000 compounds, 1.8% hits; AID 624297, 2012; also: % of control where 0% means no effect; nearly all actives have a fitted effect of over 55% in size
#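 Image-based DNA-content assay: after two days of treatment, nuclei were labelled with the DNA dye Hoechst and imaged, and hits were compounds raising the count of nuclei showing high fluorescence intensity.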
# KB-V1 MDR tox = qHTS assay for MDR1-selective chemotherapeutics: Primary screen using the drug-selected MDR subline cells KB-V1; KB-V1 MDR cells viability, CellTiter-Glo, 72 h; Potency, µM (top dose mostly 46.1 µM), most hits filed as cytotoxic; 400,000 compounds, 3.4% hits; also: % is scaled to controls: 0 for no effect and ±100 for the full control effect; nearly all actives have a fitted effect of over 60% in size
#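 KB-V1 MDR subline cells in DMEM (phenol-red free, 10% FBS) exposed to compounds in qHTS concentration series for 72 h at 37 degrees C. Viability read by CellTiter-Glo luminescence; concentration-effect curves fitted after normalization and correction.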
# MCF10A rerep = A quantitative high throughput screen for small molecules that induce DNA re-replication in MCF 10a normal breast cells; Potency, µM (top dose mostly 46.1 µM), inactives show at the top dose activity, positive = re-replication, usual class: activators; MCF 10A DNA re-replication, Hoechst nuclear intensity, 48 h; 350,000 compounds, 2.9% hits; also: % of control where 0% means no effect; nearly all actives have a fitted effect of over 50% in size
# HT1080 IDH1KD tx = qHTS for induction of synthetic lethality in tumor cells producing 2HG: qHTS for the HT-1080-IDH1KD cell line | HT-1080 IDH1 knockdown viability, ATP luminescence, 48 h | Potency, µM (doses to about 46.1 µM), inactives show top-dose activity, negative = toxicity, usual class: cytotoxic | 360,000 compounds, 2% hits | AID 686971, 2013;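 also: 0% = DMSO wells and -100% = cell-free medium wells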
#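 Knockdown cells (IDH1KD HT-1080) received compounds 2 h after plating at 750 cells/well and were kept 48 h at 37 °C in 5% FBS RPMI. A CellTiter-Glo luminescence read gave % activity for curve fitting.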
# HT1080-NT tox = qHTS for induction of synthetic lethality in tumor cells producing 2HG: qHTS for the HT-1080-NT fibrosarcoma cell line; AID 686970, 2013; HT-1080-NT fibrosarcoma viability, CellTiter-Glo ATP luminescence, 48 h; 360,000 compounds, 1.6% hits; Potency, µM (top dose mostly 46.1 µM), for inactives: at the top dose activity, negative = less viability, usual class: cytotoxic;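 also: NT is the 2HG producing partner of a matched IDH1 knockdown line; 0% = DMSO-treated cells and -100% = media-only wells without cells; nearly all actives have a fitted effect of over 55% in size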
#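 HT-1080-NT; 750 cells/well; 5% FBS RPMI; 48 h compound, 37 degrees C; CellTiter-Glo luminescence; curve fitting and curve-class assignment.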
# KB-3-1 tox = qHTS assay for MDR1-selective chemotherapeutics: Primary screen using the parental adenocarcinoma cell KB-3-1 | 400,000 compounds, 1.4% hits | KB-3-1 viability, CellTiter-Glo ATP luminescence, 72 h | Potency, µM (titrated, usually from 46.1 µM), hits mostly cytotoxic | AID 1347075, 2019; also: % is scaled to controls: 0 for no effect and ±100 for the full control effect; nearly all actives have a fitted effect of over 60% in size
#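 72 h, 37 °C compound treatment of KB-3-1 parental cells; CellTiter-Glo added, 10 min, luminescence read. Data corrected against DMSO-only plates and normalized before curve fitting.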
# Active calls of the source: *; i = inactive; ? = inconclusive; . = no result given; ! = not active in a repeat; [ ] = remark or other dose. Calls follow the shape of the dose curve; as a rule, active = well fitted curve in the direction sought with a large enough effect; inconclusive = small, poorly fitted or top-dose-only effect, or another doubt; inactive = no such curve, though single readings can be large; an effect the other way counts as inactive or inconclusive. Potency is read from the fitted curve at half-maximal effect.
SMILES,SW480 rerep,KB-V1 MDR tox,MCF10A rerep,HT1080 IDH1KD tx,HT1080-NT tox,KB-3-1 tox
COc1cccc(C2C=C(c3ccc(Br)s3)Nc3ncnn32)c1OC (centres undefined),-34%,5.2µM*,0%,5%,6%,?
CC1CCCC(C)N1C(=O)COC(=O)c1cccc(S(=O)(=O)N(C)c2ccccc2)c1 (centres undefined),-35%,i,17%,-11%,-2%,i
CC(=O)Nc1ccc(/C=C(\C#N)C(=O)NC2CCCCC2C)cc1 (centres undefined),3%,?,?,-12%,-4%,i
O=C(COc1ccccc1[N+](=O)[O-])Nc1ccc(NC(=O)c2cc3ccccc3o2)cc1,-39%,i,?,-22%,-10%,i
CC(=O)N1CCc2cc(S(=O)(=O)NC(CC(C)C)C(=O)NCCc3ccccc3)ccc21 (centres undefined),.,i,.,.,.,i
O=S(Cc1ccc(Br)cc1)Cc1nnc(SCc2c(F)cccc2Cl)n1-c1ccccc1 (centres undefined),10%,2.3µM*,?,-24%,-5%,?
COc1cccc(CC2(CO)CCCN(Cc3ccc(C)s3)C2)c1 (centres undefined),-17%,?,?,-14%,2%,i
C=CCn1c(SCC(=O)NCc2ccco2)nnc1-c1cccc(N(C)C)c1,.,i,.,.,.,?
Cc1nc2ccccc2c(=O)n1/N=C/c1c(O)ccc2ccccc12,2.9µM*,i,13%,?,?,i
CCCC(c1nnnn1CC1CCCO1)N1CCN(c2cc(Cl)ccc2C)CC1 (centres undefined),19%,?,5.2µM*,-13%,-13%,?
Cc1ccc2nc(SCC(=O)N3CCCC3)nc(=O)n2c1,-5%,?,4%,5%,1%,i
Cc1nc(SCC(=O)Nc2ccc(CN3CCCC3)cc2)c2c(C)c(C)sc2n1,1%,i,?,-26%,-15%,?
O=C(Nc1ccc2oc(-c3cc(Br)ccc3Cl)nc2c1)c1ccc2ccccc2c1,.,i,.,.,.,i
O=C1/C(=C/c2ccc([N+](=O)[O-])cc2)Oc2cc(O)ccc21,7%,i,23%,-16%,-25%,i
O=C(COc1ccc2ccccc2c1Br)N1CCN(c2ccccn2)CC1,?,23µM*,97%,-14%,-9%,?
CCCCCc1c(CC)ncn1CCc1ccccc1OC,.,?,.,?,26µM*,16µM*
CC(Nc1nc(-c2ccccc2F)nc2ccccc12)c1ccccc1 (centres undefined),7%,i,?,-4%,-16%,i
CCc1nc2ccc(C(=O)N3CCNC(=O)C3)cn2c1N(C)CCC(C)C,.,i,.,20%,13%,i
OCCCNc1ncnc2c1ncn2[C@H]1CN(Cc2ccc(-c3ccccc3)cc2)C[C@@H](CO)O1,.,i,.,-20%,-17%,i
Cc1nc(NC(=O)/C=C/c2ccccc2)n[nH]1,?,?,?,18µM*,9.2µM*,?
c1ccc(-c2cn3c4c(sc3n2)CCCC4)cc1,?,?,21µM*!,?,11µM*,?
